# From PubChem BioAssay AID1159580 (chemical genetic matrix, 2015)
# Hit rate of the full screen: of about 5,500 compounds, about 2,000 (36%) were called active. Inconclusive results (about 18%) are left out. The list shows a part of the results. Unmarked numbers belong to inactive results. Rule as the data show it: active = normalized growth mostly below about 0.91 (no sharp cut-off); inconclusive = no clear call, values can overlap the other calls; inactive = mostly above about 0.92.
# Assay: chemical genetic growth profiling, strain panel (AID 1159580);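 also: tested at 20 µM; growth read once vehicle control cultures reached saturation at 30 °C; 1 = growth at the plate median or of vehicle wells; lower values mean less growth of the strain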
# Conditions: S. cerevisiae deletion strains, growth OD
structure (smiles),measurement,setting,value
Cc1c(O)c(O)cc2c1CC=C1[C@@]2(C)CC[C@@]2(C)C3C[C@](C)(C(=O)O)CC[C@]3(C)CC[C@]12C (some centres not stated),normalized growth,"locus YJR043C, strain POL32, hits give low values",0.914
same,normalized growth,"locus YJR066W, strain TOR1, hits give low values",0.901
same,normalized growth,"locus YKL009W, strain mrt4, hits give low values",0.986
same,normalized growth,"locus YKL068W, hits give low values",0.941 (active)
same,normalized growth,"locus YKL085W, strain MDH1 (second series), hits give low values",0.919 (active)
same,normalized growth,"locus YKL085W, strain MDH1, hits give low values",0.919 (active)
same,normalized growth,"locus YKL160W, strain elf1, hits give low values",0.386 (active)
same,normalized growth,"locus YKR001C, strain vps1, hits give low values",0.728 (active)
same,normalized growth,"locus YKR026C, strain gcn3, hits give low values",0.804 (active)
same,normalized growth,"locus YKR091W, strain srl3, hits give low values",0.8 (active)
same,normalized growth,"locus YLL001W, strain dnm1, hits give low values",0.617 (active)
same,normalized growth,"locus YLL026W, hits give low values",0.496 (active)
same,normalized growth,"locus YLL041C, strain sdh2, hits give low values",0.645 (active)
same,normalized growth,"locus YLR027C, strain aat2, hits give low values",0.433 (active)
same,normalized growth,"locus YLR039C, strain RIC1, hits give low values",0.616 (active)
same,normalized growth,"locus YLR058C, strain SHM2, hits give low values",0.894
same,normalized growth,"locus YLR102C, strain apc9, hits give low values",0.984
same,normalized growth,"locus YLR113W, strain HOG1, hits give low values",0.651 (active)
same,normalized growth,"locus YLR221C, strain rsa3, hits give low values",0.4 (active)
same,normalized growth,"locus YLR258W, strain gsy2, hits give low values",0.398 (active)
same,normalized growth,"locus YLR262C, strain YPT6 (second series), hits give low values",0.186 (active)
same,normalized growth,"locus YLR262C, strain YPT6, hits give low values",0.609
same,normalized growth,"locus YLR268W, strain sec22, hits give low values",0.891
same,normalized growth,"locus YLR320W, strain mms22, hits give low values",0.221 (active)
same,normalized growth,"locus YLR330W, strain CHS5, hits give low values",0.877 (active)
same,normalized growth,"locus YLR342W, strain FKS1 (second series), hits give low values",0.868
same,normalized growth,"locus YLR342W, strain FKS1, hits give low values",0.561 (active)
same,normalized growth,"locus YLR357W, strain rsc2, hits give low values",0.657 (active)
same,normalized growth,"locus YLR370C, strain arc18, hits give low values",0.63 (active)
same,normalized growth,"locus YLR371W, strain rom2, hits give low values",0.912
same,normalized growth,"locus YLR384C, strain iki3, hits give low values",0.885 (active)
same,normalized growth,"locus YLR418C, strain cdc73, hits give low values",0.645 (active)
same,normalized growth,"locus YML016C, strain PPZ1, hits give low values",0.927
same,normalized growth,"locus YML032C, strain rad52, hits give low values",0.96
same,normalized growth,"locus YML120C, strain ndi1, hits give low values",0.568 (active)
same,normalized growth,"locus YML124C, strain tub3, hits give low values",0.971
same,normalized growth,"locus YMR058W, strain fet3, hits give low values",0.0953 (active)
same,normalized growth,"locus YMR078C, strain ctf18, hits give low values",0.984
same,normalized growth,"locus YMR125W, strain sto1, hits give low values",0.483 (active)
same,normalized growth,"locus YMR129W, hits give low values",0.764 (active)
same,normalized growth,"locus YMR205C, strain PFK2, hits give low values",0.364 (active)
same,normalized growth,"locus YMR223W, strain ubp8, hits give low values",0.906
same,normalized growth,"locus YMR231W, strain pep5, hits give low values",0.361 (active)
same,normalized growth,"locus YMR307W, strain GAS1, hits give low values",0.782
same,normalized growth,"locus YNL067W, strain RPL9B, hits give low values",0.918
same,normalized growth,"locus YNL071W, strain lat1, hits give low values",0.0934 (active)
same,normalized growth,"locus YNL183C, strain NPR1, hits give low values",0.837
same,normalized growth,"locus YNL209W, strain ssb2, hits give low values",0.376 (active)
same,normalized growth,"locus YNL233W, strain BNI4, hits give low values",0.873
same,normalized growth,"locus YNL248C, strain rpa49, hits give low values",0.741 (active)
same,normalized growth,"locus YNL250W, strain rad50, hits give low values",0.972
same,normalized growth,"locus YNL271C, strain bni1, hits give low values",0.991
same,normalized growth,"locus YNL298W, strain CLA4, hits give low values",1.01
same,normalized growth,"locus YNL307C, strain MCK1, hits give low values",0.822 (active)
same,normalized growth,"locus YNL322C, strain KRE1 (second series), hits give low values",0.935
same,normalized growth,"locus YNL322C, strain KRE1, hits give low values",0.937
same,normalized growth,"locus YNR049C, strain mso1, hits give low values",0.72 (active)
same,normalized growth,"locus YNR052C, strain pop2, hits give low values",0.977
same,normalized growth,"locus YOL012C, strain htz1",0.648
same,normalized growth,"locus YOL147C, strain pex11, hits give low values",0.976
same,normalized growth,"locus YOR001W, strain rrp6, hits give low values",0.683 (active)
same,normalized growth,"locus YOR061W, strain CKA2, hits give low values",0.934
same,normalized growth,"locus YOR069W, strain VPS5, hits give low values",0.945
same,normalized growth,"locus YOR070C, strain gyp1, hits give low values",0.393 (active)
same,normalized growth,"locus YOR080W, strain dia2, hits give low values",0.697 (active)
same,normalized growth,"locus YOR083W, strain WHI5, hits give low values",0.656 (active)
same,normalized growth,"locus YOR106W, strain vam3, hits give low values",0.331 (active)
same,normalized growth,"locus YOR136W, strain idh2, hits give low values",1
same,normalized growth,"locus YOR144C, strain elg1, hits give low values",0.977
same,normalized growth,"locus YOR184W, strain ser1, hits give low values",0.812 (active)
same,normalized growth,"locus YOR231W, strain MKK1, hits give low values",0.917
same,normalized growth,"locus YOR265W, strain rbl2, hits give low values",0.479 (active)
same,normalized growth,"locus YOR270C, strain vph1, hits give low values",0.273 (active)
same,normalized growth,"locus YOR290C, strain snf2, hits give low values",0.434 (active)
same,normalized growth,"locus YOR316C, strain cot1, hits give low values",0.981
same,normalized growth,"locus YPL051W, strain arl3, hits give low values",0.248 (active)
same,normalized growth,"locus YPL055C, strain LGE1, hits give low values",0.755 (active)
same,normalized growth,"locus YPL078C, strain atp4, hits give low values",0.62 (active)
same,normalized growth,"locus YPL106C, strain sse1, hits give low values",0.507 (active)
same,normalized growth,"locus YPL240C, strain hsp82, hits give low values",0.417 (active)
same,normalized growth,"locus YPL241C, strain CIN2, hits give low values",0.96
same,normalized growth,"locus YPL256C, strain CLN2, hits give low values",0.856
same,normalized growth,"locus YPR119W, strain clb2, hits give low values",0.979
same,normalized growth,"locus YPR141C, strain kar3, hits give low values",0.956
same,normalized growth,"locus YPR163C, strain tif3, hits give low values",0.924
same,normalized growth,"locus YPR167C, strain met16, hits give low values",0.948
same,normalized growth,"strain wtn01, hits give low values",0.93
